Rows were chosen to be rich in hits. Some 5.7% of all compounds tested hit in one or more screens of this group.
DAX1 inh-1: NR0B1 (DAX1) inhibition | AID 504766 | P51843 | HEK293 Gal4-DAX1 luciferase reporter, luminescence | inhibition, % at 6.75 µM | 340,000 tested, 0.99% active;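 active = inhibition above the mean over all tested compounds plus 3 SD, cut at about 4.2% in these data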;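 note: 0% = DAX1-transfected cells with DMSO and 100% = empty-vector control cells with DMSO; inhibition shows as a rise in luminescence from relieved DAX1 repression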
hcDAF12 agonist: H. contortus DAF-12 activation, primary screen | HEK293 hcDAF-12 lit1-tk-luc reporter, luminescence; 0% DMSO, 100% Δ7-dafachronic acid | activation, % at 6.8 µM | 370,000 tested, 1.4% active | AID 652067;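 active = activation above the mean of all tested compounds plus 3 SD, cut at about 5.5% in these data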;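 note: 100% = response to 3 µM Δ7-dafachronic acid high control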
DAX1 inh-2: inhibitors of DAX1 repression of SF-1 activated StAR promoter; HEK293T StAR-luciferase reporter, SF-1/DAX-1 repression relief; inhibition, % at 6.8 µM; 370,000 tested, 1.1% active;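 active = inhibition above the mean over all tested compounds plus 3 SD, cut at about 3.6% in these data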;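 note: 0% = DAX-1 cells with DMSO and 100% = cells lacking DAX-1 with DMSO; higher inhibition means more luminescence from relief of DAX-1 repression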
AHR activator: human AHR activation; P35869; AHR-responsive luciferase reporter cells, luminescence; activation, % at 5 µM; 320,000 tested, 2.5% active; in the data active = activation above about 47%;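 note: 0% = vehicle wells and 100% = reference agonist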
Target sequence (P35869 whole entry, looked up): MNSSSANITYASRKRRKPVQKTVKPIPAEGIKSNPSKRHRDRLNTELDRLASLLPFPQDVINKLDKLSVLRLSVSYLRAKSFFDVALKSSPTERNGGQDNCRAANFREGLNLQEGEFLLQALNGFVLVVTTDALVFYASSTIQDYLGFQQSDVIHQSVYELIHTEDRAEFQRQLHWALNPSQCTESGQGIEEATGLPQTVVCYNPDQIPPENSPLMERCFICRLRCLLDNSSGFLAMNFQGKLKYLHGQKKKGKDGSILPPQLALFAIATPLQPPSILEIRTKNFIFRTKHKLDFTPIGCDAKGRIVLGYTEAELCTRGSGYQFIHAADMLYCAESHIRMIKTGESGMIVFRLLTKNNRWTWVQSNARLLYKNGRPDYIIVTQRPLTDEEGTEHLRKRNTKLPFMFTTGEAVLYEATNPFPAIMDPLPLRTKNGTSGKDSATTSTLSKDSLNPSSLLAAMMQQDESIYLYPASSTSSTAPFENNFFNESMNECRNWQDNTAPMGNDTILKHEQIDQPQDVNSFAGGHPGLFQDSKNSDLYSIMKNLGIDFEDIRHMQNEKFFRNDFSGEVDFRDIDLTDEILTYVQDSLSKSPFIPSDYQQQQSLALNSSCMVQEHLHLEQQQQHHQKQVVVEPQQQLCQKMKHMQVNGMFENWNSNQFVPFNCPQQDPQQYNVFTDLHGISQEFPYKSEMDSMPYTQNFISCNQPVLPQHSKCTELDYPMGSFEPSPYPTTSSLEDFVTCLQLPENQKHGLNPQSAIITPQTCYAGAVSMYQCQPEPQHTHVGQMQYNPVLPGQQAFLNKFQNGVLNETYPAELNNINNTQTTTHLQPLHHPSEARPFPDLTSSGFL
ssDAF12 agonist: activates DAF-12 receptor from parasite S. stercoralis | HEK293 ssDAF-12/GRIP1 lit1-tk-luc reporter, luminescence; % of 3 µM dafachronic acid response | activation, % at 6.8 µM | 370,000 tested, 1% active;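 active = activation above the mean over all tested compounds plus 3 SD, cut at about 0.9% in these data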;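 note: 0% = DMSO-only wells and 100% = 3 µM delta7-dafachronic acid wells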
hgDAF-12 ag: hgDAF-12 agonism, primary luciferase screen | HEK293 GAL4-hgDAF12 UAS-luciferase reporter, agonist luminescence; normalized to butyrate control | activation, % at 6.8 µM | 370,000 tested, 1.8% active | AID 687014;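 active = activation above a cutoff set at the mean of all screened compounds plus 3 SD, cut at about 10% in these data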;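 note: 0% = DMSO wells and 100% = sodium butyrate wells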
* marks the source's active call; other numbers are inactive results; · = no result given.

SMILES	DAX1 inh-1	hcDAF12 agonist	DAX1 inh-2	AHR activator	ssDAF12 agonist	hgDAF-12 ag
CCCSc1nc2cc(C)c(C)cc2n1CC(C)O (stereo not drawn)	0.4	-0.5	0.3	9.9	-1.0	6.6
CC1(C(=O)NS(=O)(=O)c2ccccc2)CCN1C(=O)CCc1ccccc1 (stereo not drawn)	·	-1.4	0.8	·	-1.1	1.2
O=c1c2ccccc2ncn1C1CCCCC1	0.4	-1.3	-0.8	-1.3	-0.6	-0.5
CC1C(O)=C(c2nc3ccccc3[nH]2)C(=N)N1c1ccccc1 (stereo not drawn)	1.7	0.1	0.2	11.2	-0.9	13.3*
Cc1ccc2nc(SCC(=O)Nc3cc([N+](=O)[O-])ccc3F)[nH]c2c1	1.5	6.1*	0.1	40.0	-0.7	1.0
O=C1C=C(O)c2c(O)cc(O)c(O)c2C1=O	5.2*	0.3	0.1	-0.1	-1.9	-2.5
COc1ccc(OCC2CCNCC2)cc1	4.5*	1.4	0.2	1.9	0.2	4.1
Nc1nc(N)c(C=Nc2ccc(Br)cc2)c(Nc2ccc(Br)cc2)n1	-0.4	1.8	0.4	99.4*	-1.0	3.1
CC1(C)OC(=O)C(=CNC(=O)c2c(F)cccc2F)C(=O)O1	0.2	-1.3	0.0	0.9	-1.1	-0.2
CCOC(=O)c1c(NC(=O)CSc2nc3nc(C)cc(C)n3n2)sc(CC)c1C	-0.1	1.3	0.4	0.0	-1.4	1.4
CC(=O)Nc1ccc2c(c1)CCCC2	-1.3	-1.2	0.1	-1.7	-1.4	-1.6
Cc1cc(OC(C)C(=O)NCC2CCC(C(=O)O)CC2)c2c(C)c(Cc3ccccc3)c(=O)oc2c1 (stereo not drawn)	6.6*	-1.1	0.8	-0.7	-0.6	-3.5
CN(C)C(/C=C/Nc1ccc(F)cc1)=C(C#N)C#N	-0.3	-0.6	1.7	44.9	-1.1	0.4
COc1ccc(-c2csc(NC(=O)c3ccoc3C)n2)cc1	1.9	1.1	1.7	-4.8	-1.5	10.7*
CCSc1nnc(NC(=O)CC(C)C)s1	6.4*	1.2	0.7	7.5	-2.0	1.6
CC(C)NC(=O)c1cc(-n2cnnc2)ccc1Cl	-0.9	-1.5	-0.5	0.6	-1.4	0.1
CCOc1cccc2cc(C(=O)NCc3ccc(OC)cc3)c(=N)oc12	-0.3	3.1	2.4	23.9	-0.3	-1.0
COc1ccc(NC(=O)c2cccc(S(=O)(=O)NCc3ccccc3)c2)cc1S(N)(=O)=O	0.8	1.1	1.6	3.4	-0.8	-0.5
C=CCOc1ccc(C[C@H](N)C(=O)NC[C@H]2O[C@@H](n3cc(C)c(=O)[nH]c3=O)C[C@@H]2O)cc1	0.1	-1.8	0.5	·	-1.0	1.2
O=[N+]([O-])c1ccc(NN=Cc2ccccc2)nc1	2.5	4.0	2.2	·	-0.3	9.0
O=C(O)c1ccc(-c2noc(-c3cccc(F)c3)n2)cc1	2.0	0.0	2.3	15.6	-0.7	6.4
O=C(NCc1ccc(F)cc1)c1cc2c(s1)CCCC2	7.0*	-2.6	-0.6	4.7	-1.1	4.1
COc1ccccc1CNC(=O)C1CCN(C(=O)c2sccc2-n2cccc2)CC1	-0.1	-0.2	0.1	1.1	-1.2	0.5
Cc1cc(-n2cnnn2)cc(C)c1S(=O)(=O)NCCOc1ccccc1	-0.1	3.7	-0.1	1.2	-1.2	-3.7
Cn1cnc(S(=O)(=O)N2CCN(c3cccc(C(F)(F)F)c3)CC2)c1	0.0	-2.6	-1.0	1.1	-1.2	-1.1
SMILES	DAX1 inh-1	hcDAF12 agonist	DAX1 inh-2	AHR activator	ssDAF12 agonist	hgDAF-12 ag
CSc1ccccc1NC(=O)c1cc(C(C)C)on1	0.7	6.4*	0.6	12.7	0.1	5.5
O=c1c2ccccc2nc2ccc(NCc3ccco3)nn12	5.2*	2.6	3.3	8.4	-0.1	9.2
COc1ccccc1CNC(=O)c1ccc(Br)o1	-0.8	-1.2	0.2	2.5	-1.2	-0.1
Cc1nn(CC(=O)N2CCc3ccccc3C2)c(C)c1Cl	-0.2	-2.2	-1.1	-1.1	-1.0	0.8
O=C(Nc1ccc(Br)cc1)c1ccco1	0.9	4.7	1.4	1.4	-1.2	9.6
Cc1occc1C(=O)Nc1ccc(Br)cc1F	1.9	1.9	0.8	25.5	-0.4	11.7*
Cc1[nH]c2ccccc2c1CC(=O)Nc1ccc(Nc2cccnc2)c(-c2ccc(Oc3ccccc3)cc2)c1	·	2.4	-0.8	·	0.1	-0.5
Cc1ccc(-c2nc3ccc(Br)cn3c2Cc2cccc(Cl)c2)cc1	·	0.3	2.8	·	-0.1	6.4
C/C(=N\NC(=O)c1ccco1)c1ccc(-c2ccccc2)cc1	1.6	1.5	1.3	-5.9	0.0	12.8*
COc1cc(/C=N/NC(=S)Nc2cccnc2)cc(OC)c1OC	-0.8	-1.7	0.2	61.5*	-1.1	2.0
COc1ccc(/C=C2\CCc3ccccc3C2=O)cc1OC	0.0	-0.1	1.5	5.4	-1.4	4.2
CC(=O)N(C)c1ccc(NC(=O)c2ccco2)cc1	0.2	5.2	3.8*	14.1	0.2	6.8
O=C(Nc1ccccn1)c1cccs1	0.3	0.8	-0.3	0.7	-0.3	7.8
CCCCOC(=O)Nc1nnc(-c2ccccc2OC)s1	1.1	1.6	0.1	26.1	-0.9	0.2
Cc1ccc2nc(NCCc3ccc(Cl)cc3)c3nncn3c2c1	1.5	0.1	0.0	2.5	-1.1	0.5
Cn1cc(CN2CCCC(CO)(Cc3ccccc3)C2)c2ccccc21 (stereo not drawn)	4.9*	-1.9	0.4	6.8	-1.1	0.8
COc1ccc(OC)c(NC(=O)Nc2c(O)ccc3ccccc23)c1	0.2	2.0	-0.1	62.7*	-0.3	1.0
COc1cc2c(cc1NC(=S)Nc1cccc(C)c1)oc1ccccc12	-1.0	-0.4	-0.6	84.4*	-0.3	2.5
Cc1ccc(C(=O)CCC(=O)Nc2ccccc2F)cc1	3.0	1.2	0.5	·	1.0*	3.0
O=C(Nc1ccccc1)c1ccc(Br)o1	0.9	-1.3	0.3	3.8	-1.3	2.9
C/C(=N\OC(=O)c1ccc(Br)cc1)c1ccccn1	0.9	1.5	0.5	6.7	0.9*	0.4
O=C(NC(=S)Nc1nc2ccc(F)cc2s1)c1ccco1	1.6	5.8*	2.0	19.7	2.6*	4.7
COc1cccc(C(=O)N2CCC[C@@H]2C(=O)N2CCC[C@@H]2C(=O)NCc2ccccc2Cl)c1	·	1.8	1.6	·	-0.8	-2.2
N#Cc1cc2cc3c(cc2nc1N1CCCCC1)OCCO3	1.8	6.2*	-0.6	30.6	-0.2	-5.3
O=C(c1ccco1)N1CCN(c2ncnc3c2[nH]c2ccc(Cl)cc23)CC1	·	·	·	81.5*	·	·
COc1cc(NC(=O)c2cc3ccccc3cc2O)c(OC)cc1Cl	-1.3	-2.6	-1.9	52.4*	-1.3	-4.9
Cc1ccc(N(CCC#N)C(=O)COC(=O)C2=COCCO2)cc1	0.2	-0.7	0.3	1.2	-0.9	0.7

Compound activity as filed in PubChem BioAssay.
